Data from PubChem BioAssay (NCATS).
Inconclusive results are not listed. A number with no mark means an inactive call. Calls of active or inactive are those of the source. Calls follow the shape of the dose curve; as a rule, active = well fitted inhibition curve with a large enough effect; inconclusive = small, poorly fitted or top-dose-only effect; inactive = flat fitted curve, though single readings scatter.

Target: Dual specificity protein kinase CLK4 (Homo sapiens) (UniProt Q9HAZ1)
Assay: qHTS Assay for Inhibitors of CDC-like Kinase 4 (ADP-FP Assay) (AID 1795); also: nearly all actives have a fitted effect of over 60% in size;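 as to activity change, negative = inhibition: recombinant human CLK4 phosphorylating RS repeat peptide at 1 µM ATP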
Settings: Transcreener ADP fluorescence polarization; series mostly up to 50 µM; activity change, negative = inhibition: at the top concentration
Experimental: NIH Molecular Libraries Probe Production Centers Network [MLPCN] NIH Chemical Genomics Center [NCGC] MLPCN Grant: 1R03MH084827-01 Assay Submitter (PI): Tom Misteli NCGC Assay Overview: Clk4 (Invitrogen cat # PV3839) was assayed using ATP and the RS repeat peptide (AnaSpec cat # 61722) as substrates using Transcreener (trade mark), a competitive fluorescence polarization (FP) assay. For the present assay, we used the Orange TranscreenerTM ADP2 (BellBrooks Labs, Madison, Wis) detection system to monitor ADP production in the kinase reaction. […] This allows the ADP tracer to freely rotate leading to a decrease in the observed FP value. The amount of ADP produced can then be calculated using a calibration curve. The positive control for the assay was TG003 (Sigma-Aldrich, cat # 300801-52-9) which is a Clk4 inhibitor [2].
NCGC Assay Protocol Summary: Two uL/well of substrate-buffer solution (100 uM RS peptide, 1 uM ATP, 25 mM Tris pH7.5, 10 mM MgCl2, 0.5 mM EGTA, 2.5 mM DTT, 0.01% Triton X-100 final concentration) was dispensed into 1,536-well assay plates (Greiner, solid black medium-binding plates) with Aurora Discovery BioRAPTR Flying Reagent Dispenser (FRD; Beckton-Dickenson). Using a Kalypsys pin tool equipped with a 1,536-pin tool, 23 nL of compound solution was transferred to the assay plate. Two uL/well Clk4-buffer solution (6.25 nM Clk4, 25 mM Tris pH 7.5, 10 mM MgCl2, 0.5 mM EGTA, 2.5 mM DTT, 0.01% Triton X-100, final concentration) was then added using the FRD yielding a total kinase reaction volume of 4 uL/ well. Then 4 uL/well of detection mixture (4 nM orange fluorescent tracer, 1 ug/mL ADP antibody, final concentration) was then added after an hour and the polarization signal was measured using the EnVision plate reader (PerkinElmer, Waltham, MA) after 30 min of room temperature incubation using the following filters and program settings: BODIPY TMR FP dual Enh mirror (barcode 682); BODIPY-TMR 531 (barcode 105) excitation; BODIPY-TMR FP P/S polarized 595 nm filters (barcodes 210 and 211, respectively); 100% light; 150 flashes; 1.35 G-factor; Detector gains were 685 for the 1st detector; 630 for the 2nd detector.
% is scaled to controls: 0 for no effect and ±100 for the full control effect; potency is read from the fitted curve at half-maximal effect.

Chain of Dual specificity protein kinase CLK4 (Homo sapiens) (Q9HAZ1 whole entry, looked up): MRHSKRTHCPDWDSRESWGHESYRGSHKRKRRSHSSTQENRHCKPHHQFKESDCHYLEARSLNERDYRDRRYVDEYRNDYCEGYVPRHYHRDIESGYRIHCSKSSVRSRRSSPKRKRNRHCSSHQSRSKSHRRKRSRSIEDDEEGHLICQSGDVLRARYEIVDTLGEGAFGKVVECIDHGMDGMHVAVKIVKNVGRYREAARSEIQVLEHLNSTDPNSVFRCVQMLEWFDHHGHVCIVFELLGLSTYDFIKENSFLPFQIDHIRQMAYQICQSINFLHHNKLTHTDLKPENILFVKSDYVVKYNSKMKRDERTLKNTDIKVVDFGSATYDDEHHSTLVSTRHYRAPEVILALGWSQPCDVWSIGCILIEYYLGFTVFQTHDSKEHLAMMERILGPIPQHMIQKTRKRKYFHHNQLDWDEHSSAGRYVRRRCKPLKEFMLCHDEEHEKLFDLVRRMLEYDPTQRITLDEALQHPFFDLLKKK

SMILES | activity change, negative = inhibition [%] | Potency
O=c1c(-c2ccc(F)cc2)nc2cnc(N3CCNCC3)nc2n1C1CC1 | 2.23 | 
CN1CCN(c2ncc3nc(-c4cccs4)c(=O)n(CCC#N)c3n2)CC1 | -1.84 | 
CN(C)c1ncc2nc(-c3cc(F)cc(F)c3)c(=O)n(C3CC3)c2n1 | 9.81 | 
COc1ccc(Oc2ncc3nc(-c4ccc(Cl)cc4)c(=O)n(C[C@H]4CCCO4)c3n2)cc1 | 12.1 | 
O=c1c(-c2cc(F)cc(F)c2)nc2cnc(N3CCOCC3)nc2n1Cc1cccs1 | 3.75 | 
COCCn1c(=O)c(C)nc2cnc(N(C)C)nc21 | 9.11 | 
Cc1ccccc1-c1nc(N2CCN(C)CC2)c2ccccc2n1 | 3.98 | 
COCCn1c(=O)c(-c2cc(F)cc(F)c2)nc2cnc(N3CCOCC3)nc21 | 10.6 | 
CN(Cc1ccco1)c1ncncc1-c1cccc(C#N)c1 | 4.98 | 
Cc1nc2cnc(Nc3ccccc3)nc2n(CCC#N)c1=O | -4.59 | 
COc1cccc(Cn2c(=O)c(-c3cc(F)cc(F)c3)nc3cnc(N(C)C)nc32)c1 | 6.22 | 
COc1ccc2[nH]cc(CCNc3ncnc4ccc(-c5cccnc5)cc34)c2c1 |  | 3.16 µM (active)
CN(C)c1ncc2nc(-c3ccc(F)cc3)c(=O)n(C[C@H]3CCCO3)c2n1 | 11.5 | 
Cc1nc2cncnc2n(C2CC2)c1=O | 1.45 | 
COc1cccc(Cn2c(=O)c(C)nc3cnc(OC)nc32)c1 | -0.842 | 
CC(=O)NCCNc1ccnc(-c2ccccc2C(F)(F)F)n1 | -7.04 | 
CCNc1ncc2nc(-c3ccccc3)c(=O)n(C[C@H]3CCCO3)c2n1 | 3.91 | 
FC(F)(F)c1ccccc1-c1cc(NCc2ccccc2)ncn1 | -7.02 | 
O=c1c(CCc2ccccc2)nc2cnc(N3CCNCC3)nc2n1C1CC1 | 0.153 | 
N#Cc1cccc(-c2cncnc2NCc2cccs2)c1 | -24.3 | 

SMILES | activity change, negative = inhibition [%] | Potency
COc1ncc2nc(C)c(=O)n(C3CC3)c2n1 | 9.11 | 
COCCNc1nc(-c2ccccc2OC)nc2ccccc12 | -7.12 | 
Cn1c(=O)c(-c2cccc(C#N)c2)nc2cnc(Oc3ccccc3)nc21 | 11.9 | 
CN(C)C(=O)c1ccc(-c2ccc3ncnc(N4CCC(C(=O)O)CC4)c3c2)cc1 | -28.9 | 
COc1ccc(-c2nc3cnc(Nc4cccc(OC)c4)nc3n(C[C@H]3CCCO3)c2=O)cc1 | 7.58 | 
COc1ccccc1-c1cncnc1NCCNC(C)=O | 7.35 | 
O=c1c(-c2cccs2)nc2cnc(N3CCOCC3)nc2n1-c1ccccc1 | 7.96 | 
Cn1c(=O)c(-c2cccs2)nc2cncnc21 | -9.09 | 
Cn1c(=O)c(-c2ccc(Cl)cc2)nc2cnc(Nc3ccccc3)nc21 | 8.58 | 
CCNc1ncc2nc(-c3cccs3)c(=O)n(C)c2n1 | 2.53 | 
Cn1c(=O)c(-c2ccc(Cl)cc2)nc2cnc(N3CCOCC3)nc21 | 8.27 | 
O=c1c(-c2ccc(F)cc2)nc2cnc(N3CCNCC3)nc2n1-c1ccccc1 | 8.19 | 
Cc1ccccc1-c1cc(N(C)C)ncn1 | -8.37 | 
COCCn1c(=O)c(-c2cn(C)c3ccccc23)nc2cnc(N3CCOCC3)nc21 | -1.53 | 
Cc1ccccc1-c1nccc(NCCN2CCOCC2)n1 | -1.23 | 
CN(C)c1ccc(-c2cc(Nc3ccc(F)cc3)ncn2)cc1 | -6.38 | 
COc1ncc2nc(-c3cccs3)c(=O)n(CCc3ccccc3)c2n1 | 5.1 | 
Fc1ccc(Nc2ncncc2-c2ccoc2)cc1 |  | 5.01 µM (active)
COc1ccc(-n2c(=O)c(-c3ccccc3)nc3cnc(N4CCNCC4)nc32)cc1 | 6.13 | 
COc1cccc(-c2cncnc2N(C)Cc2ccco2)c1 | 1.15 | 
